Source: PubChem BioAssay
Several values for one entry are separate records, joined by “and”; a condition that tells them apart may be missing. Equal entries are not always repeated. Activity calls are given as the source filed them.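 The calls were made as follows, unless noted: active = compound whose remaining NAD level is above about 45 nM (limit read from the data); inactive = the rest.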

Legend:
[1] = liver-stage malaria parasite growth inhibition, primary screen, cell-based, HepG2, luciferase luminescence, HepG2 viability (AID 624349; in the data active = parasite load remaining mostly below about 12%, no sharp cut-off; inactive = mostly above about 10%;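 also: 100% = mean of DMSO negative control wells on the same plate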); details: P. berghei liver stage in HepG2, luciferase luminescence, concentration not given here; parasite load remaining: stronger effect = lower value; viability: measured here: HepG2 viability without parasites
[2] = stimulators of nuclear beta-catenin in C2C12, primary screen, imaging, WNT3A-conditioned medium, mouse C2C12, NPC library (AID 1117326; in the data active = nuclear beta-catenin stimulation mostly above about 4.2%, no sharp cut-off; inactive = mostly below about 10%); details: stronger effect = higher value
[3] = stimulators of insulin release from INS-1E, primary screen, cell-based, 5 mM glucose, NPC library (AID 1117329;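 active = compound raises insulin release from rat beta cells at 5 mM glucose, no numeric limit stated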); details: rat INS-1E insulin secretion, at 10 µM, stronger effect = higher value
[4] = growth inhibition of GSK3B-pretreated HCT116 cells – cell-based, CellTiter-Glo, 0.2 to 20 µM (AID 1117336;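 active = compounds lowering colon cancer cell viability after pretreatment blocking the GSK3B kinase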); details: HCT116 viability after GSK3B inhibitor, at 20 µM, stronger effect = higher value
[5] = inhibition of endothelial tube formation, primary screen, imaging, VEGF stimulated, CD31 staining, tube area, NPC library (AID 1117340;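 active = compound that reduces growth-factor-driven endothelial tube area in a mixed cell culture, no cutoff stated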); details: VEGF-stimulated ADSC/ECFC co-culture, at 10 µM, stronger effect = higher value
[6] = glucagon-like peptide 1 release enhancers, primary assay, NCI-H716 cell line, NPC library (AID 1117341;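 active = compound raises GLP1 secretion from the human gut endocrine cells, with no numeric limit stated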); details: NCI-H716 cells, at 10 µM, stronger effect = higher value
[7] = HCT116 colon cancer cell growth inhibition, primary screen, CellTiter-Glo luminescence, NPC library (AID 1117342;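 active = compounds that lower survival of HCT116 colon cancer cells in the luminescence readout, no numeric limit stated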); details: at 20 µM (top of the series)
[8] = CellTiter-Glo luminescent readout of SW480 viability loss, NPC library primary (AID 1117343;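 active = compounds that lower viability of the colon cancer cells in the luminescence readout, with no numeric limit stated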); details: CellTiter-Glo luminescence; at 20 µM (top of the series) unless noted
[9] = decreased DLD-1 cellular survival, CellTiter-Glo luminescent readout, NPC compound collection, primary HTS (AID 1117346;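 active = compounds that lower survival of DLD-1 colon cancer cells in the luminescence readout, no cutoff given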); details: DLD-1 viability, CellTiter-Glo luminescence; at 20 µM (top of the series)
[10] = differential killing of epithelial or mesenchymal cells, primary screen, imaging, PC-3E GFP, TEM4-18 mCherry, co-culture (AID 1345086;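 active = compounds killing one labelled cell type while sparing the other, by normalised counts and ratio limits, not self-fluorescent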;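 as to all read-outs here: cells exposed to compound for 72 h before imaging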;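 as to red/green cell ratio (normalised): normalised mesenchymal count divided by normalised epithelial count so high means epithelial killing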); details: imaging cell counts, at 1 µM; for red/green cell ratio (normalised): actives lie on both sides, counts scaled to control wells, 1 = unselective
[11] = sensitizers of A549 cells to miR-34 induction, primary screen, imaging, A549 dox-inducible miR-34, nuclei and caspase counts (AID 1347080;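 active = compounds whose cell count with miR-34 switched on is under 0.7 times the count with it off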); details: A549 miR-34 inducible, Hoechst nuclei count, 48 h
[12] = target: NAD(+) hydrolase SARM1 (Homo sapiens) (UniProt Q6SZW1); assay: SARM1 TIR NADase inhibitors, cell lysate, NAD-Glo luminescence (AID 1508614); details: SAM-TIR HEK293T lysate NADase, at 1 µM, stronger effect = higher value;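 also: higher remaining NAD means stronger inhibition of SARM1 NADase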
[13] = viability rescue of complex I mutant cybrids, primary screen, cell-based, galactose medium, ATP luminescence (AID 1645843;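 active = z-score of at least 1.8 in each of two replicates, scored against plate mean and spread of sample wells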;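 also: positive z means more ATP and so rescue of galactose-driven cybrid death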); details: complex I mutant cybrid cells, 72 h, stronger effect = higher value
[14] = measured here: epithelial PC-3E GFP cell survival
[15] = measured here: mesenchymal TEM4-18 mCherry cell survival
[16] = stronger effect = lower value, cell number ratio, induced over uninduced
[17] = measured here: relative caspase fold change +Dox/-Dox
[18] = measured here: total cells with miR-34 induction, stronger effect = lower value
[19] = measured here: total cells without miR-34 induction

NAD(+) hydrolase SARM1 (Homo sapiens), sequence (Q6SZW1 whole entry, looked up): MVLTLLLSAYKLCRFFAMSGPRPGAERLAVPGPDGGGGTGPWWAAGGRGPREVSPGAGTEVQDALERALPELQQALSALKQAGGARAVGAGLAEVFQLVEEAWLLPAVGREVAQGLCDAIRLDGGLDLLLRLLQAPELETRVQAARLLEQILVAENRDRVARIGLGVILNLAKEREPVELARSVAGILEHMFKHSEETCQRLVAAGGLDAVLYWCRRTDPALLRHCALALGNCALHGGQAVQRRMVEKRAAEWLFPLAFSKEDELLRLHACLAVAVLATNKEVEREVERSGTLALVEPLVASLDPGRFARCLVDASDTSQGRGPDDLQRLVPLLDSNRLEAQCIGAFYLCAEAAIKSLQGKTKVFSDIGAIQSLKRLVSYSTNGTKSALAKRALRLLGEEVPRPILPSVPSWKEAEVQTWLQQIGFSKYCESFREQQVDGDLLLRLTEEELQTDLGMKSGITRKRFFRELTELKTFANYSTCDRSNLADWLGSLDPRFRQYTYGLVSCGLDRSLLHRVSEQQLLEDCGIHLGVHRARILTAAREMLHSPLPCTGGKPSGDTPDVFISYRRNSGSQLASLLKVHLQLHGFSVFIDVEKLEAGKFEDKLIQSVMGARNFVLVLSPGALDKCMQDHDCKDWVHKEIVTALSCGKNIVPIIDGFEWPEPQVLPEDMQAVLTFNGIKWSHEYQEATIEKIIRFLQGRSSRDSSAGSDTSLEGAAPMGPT

SMILES | parasite load remaining [1] | viability [1] | nuclear beta-catenin stimulation ([2]; at 10 µM) | nuclear beta-catenin stimulation ([2]; stimulation, at 2 µM) | insulin secretion stimulation [3] | viability decrease [4] | tube area decrease [5] | GLP1 secretion stimulation [6] | inhibition of viability [7] | viability decrease (inhibition) [8] | viability decrease (inhibition) [9] | red/green cell ratio (normalised) [10] | normalised cell number [10, 14] | normalised cell number [10, 15] | fold change [11, 16] | fold change [11, 17] | cell count [11, 18] | cell count [11, 19] | remaining NAD [12] | z-score [13]
O=C(Nc1ccc(C(=O)O)c(O)c1)c1ccccc1 | 47.9% (inactive) | 101% | 0.3% (inactive) | 0.4% | -1.2% (inactive) | 1.7% (inactive) | 7.2% (inactive) | -0.4% (inactive) | -1.1% (inactive) | 74.5% (active) | 0.8% (inactive) | 1.04 (inactive) | 0.89 | 0.92 | 0.856 (inactive) | 5.2 | 11700 | 13700 | 10 nM (inactive) | 
CC(=O)NC(Cc1ccccc1)C(=O)O (stereo not drawn) |  |  | 1% (inactive) | -0.2% | -2.3% (inactive) | -0.2% (inactive) | -0.2% (inactive) | 2.6% (inactive) | 3.2% (inactive) | 23.3% (inactive) | 8.55% (inactive) | 0.91 (inactive) | 1.11 | 1.01 |  |  |  |  | 10 nM (inactive) | 
NC(=O)CCCCC1CCSS1 (stereo not drawn) |  |  | -0.8% (inactive) | 2.1% | -0.6% (inactive) | -164% (inactive) | 18% (inactive) | -0.8% (inactive) | -10.3% (inactive) | -43.7% (inactive) | -25.4% (inactive) | 1.02 (inactive) | 0.81 | 0.82 | 0.89 (inactive) | 1.01 | 8370 | 9400 | 10 nM (inactive) | 
Cc1cc(C(C#N)c2ccc(Cl)cc2)c(Cl)cc1NC(=O)c1cc(I)cc(I)c1O (stereo not drawn) | 10.9% (inactive) | 94.5% | 2.4% (inactive) | 1.5% | -0.6% (inactive) | 120% (active) | 111% (active) | 14.4% (inactive) | 125% (active) | 163% (active) | 101% (active) | 0.8 (inactive) | 1.27 | 1.02 |  |  |  |  | 10 nM (inactive) | 0.12 (inactive)
CC[C@@H](CO)NCCN[C@@H](CC)CO | 80.8% (inactive) and 73.3% (inactive) | 73% and 99% | 0.5% (inactive) | 4.7% | 2.6% (inactive) | -8% (inactive) | 14.4% (inactive) | -1.2% (inactive) | -4.17% (inactive) | 11.7% (inactive) | -13% (inactive) | 0.98 (inactive) | 0.99 | 0.97 | 0.901 (inactive) | 1.1 | 11300 | 12600 | 10 nM (inactive) | 
O=C(OOC(=O)c1ccccc1)c1ccccc1 | 39% (inactive) | 82.1% | 2.3% (inactive) | 0.3% | -1.3% (inactive) | -5.45% (inactive) | -15.4% (inactive) | -3.2% (inactive) | 1.1% (inactive) | 10% (inactive) | 18.9% (inactive) | 1.04 (inactive) | 1.11 | 1.15 | 0.948 (inactive) | 3.94 | 10800 | 11400 | 10 nM (inactive) | 
O=C(CCCl)NCc1ccccc1 |  |  | 0.5% (inactive) | 8.3% | 1.8% (inactive) | 0.2% (inactive) | -9.5% (inactive) | -0.7% (inactive) | 5% (inactive) | 0.6% (inactive) | 14.6% (inactive) | 0.95 (inactive) | 1.13 | 1.07 |  |  |  |  | 10 nM (inactive) | 
OC1C(O)C(O)C(O)C(O)C1O (stereo not drawn) | 41.7% (inactive) | 104% | 2.8% (inactive) | 0.4% | 0.4% (inactive) | -3.8% (inactive) | 3% (inactive) | -2.7% (inactive) | 3.1% (inactive) | 4.8% (inactive) | 0.6% (inactive) | 1.17 (inactive) | 0.97 | 1.13 | 0.895 (inactive) | 0.941 | 11600 | 12900 | 10 nM (inactive) | 
O=C1c2ccccc2C(=O)C1c1ccc(Br)cc1 | 54.8% (inactive) | 105% | 2.7% (inactive) | 1.3% | 4.3% (inactive) | 52.2% (active) | 31.1% (inactive) | -0.4% (inactive) | 61.7% (active) | 67.2% (active) | 26.1% (inactive) | 0.9 (inactive) | 0.94 | 0.85 | 0.831 (inactive) | 3.92 | 10800 | 13100 | 10 nM (inactive) | 
COc1cc(C(=O)NCCCCCC(=O)O)cc(OC)c1OC | 48.5% (inactive) | 104% | -0.1% (inactive) | -2.6% | 0.5% (inactive) | 5.7% (inactive) | 12.7% (inactive) | -0.6% (inactive) | 6.2% (inactive) | -6.6% (inactive) | -0.7% (inactive) | 0.91 (inactive) | 0.95 | 0.86 | 0.815 (inactive) | 7.04 | 11100 | 13600 | 10 nM (inactive) | 
